# Assay outcomes: PubChem BioAssay, Broad Institute
# p53 PUMA act: mutant p53 pathway re-activators, primary screen, cell-based, SW480, luciferase, single point, HTS | 1.5% of 28,000 active | SW480 PUMA-promoter luciferase, p53 mutant reactivation | activation, % at 9.98 µM; in the data active means activation above about 52%
# ID4 binder: binders of human ID4 protein, primary screen, biochemical, small molecule microarray, single point. DNA-binding protein inhibitor ID-4 (Homo sapiens), P47928. Flag-ID4 binding, fluorescence F/B. calls only. 1.2% of 31,000 active; call rule not given here;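 further: a binder raises fluorescence above local background on the spot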
# Target sequence (P47928 whole entry, looked up): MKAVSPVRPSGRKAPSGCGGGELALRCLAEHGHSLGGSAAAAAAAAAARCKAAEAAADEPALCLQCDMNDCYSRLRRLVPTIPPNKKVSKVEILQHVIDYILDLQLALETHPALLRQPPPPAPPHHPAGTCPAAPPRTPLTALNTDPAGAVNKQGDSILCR
# Starred values were filed as active, the others as inactive; i = inactive; u = inconclusive; x = not tested or not shown; + = active, no number. The list is not random: actives were taken first. Their share in the collection is about 2.2%.
SMILES,p53 PUMA act,ID4 binder
Cc1cc(C)c(C)c(OCC(=O)Nc2ccccc2C(N)=O)c1,53.1*,i
O=C1C2=C(c3ccccc3)c3cc(F)ccc3C2Sc2ccccc21 (stereo not given),-4.0,i
CSc1ccc(C(Nc2ccccn2)c2cc(Cl)c3cccnc3c2O)cc1 (stereo not given),-85.5,i
Cn1c(=O)c2c(nc(N3CCOCC3)n2CCCN)n(C)c1=O,2.1,+
O=C(CCNc1ccc2c(c1)oc1ccccc12)c1ccc([N+](=O)[O-])cc1,12.4,i
COc1cccc(C(=O)COc2ccc(NC(=O)c3ccccc3C)cc2)c1,0.1,i
O=C(NC(=S)NCc1cccnc1)c1ccc(-c2cccc([N+](=O)[O-])c2)o1,48.4,i
CN(C)C=NC(=O)c1ccc(-c2cccs2)s1,34.2,i
COC(=O)Nc1sc2c(c1C(=O)NCc1ccco1)CCCC2,-7.3,+
Cc1ccc(-c2csc3nnc(SCC(=O)Nc4ccc(Cl)cc4)n23)cc1,-2.5,i
O=c1cc(-c2ccc(O[C@@H]3O[C@H](CO)[C@@H](O)[C@H](O)[C@H]3O)cc2)oc2cc(O)cc(O)c12,x,i
CCCCCCCC/C=C\C/C=C\C/C=C\CCCC(=O)O,x,i
Cn1c(=O)c2[nH]c(NCCN3CCOCC3)nc2n(C)c1=O,-7.3,+
O=C(Nc1ccccc1C(=O)NCc1ccco1)c1ccc(-c2ccccc2)cc1,57.7*,i
CCc1ccc(OCC(=O)Nc2ccc3oc(-c4ccccc4)nc3c2)cc1,u,i
COCC1=C2[C@@H](c3ccccc3)OB(O)C[C@@H]2n2c(=O)n(-c3ccccc3)c(=O)n2C1,x,i
Cc1ccc(OCC(=O)Nc2ccc3oc(-c4cccnc4)nc3c2)cc1C,u,i
COc1ccc(OC)c(NC(=O)COc2ccc([N+](=O)[O-])cc2)c1,23.0,i
O=C(COc1ccccc1)Nc1ccc(Cl)cc1C(=O)O,-17.7,i
Cc1ccc([N+](=O)[O-])cc1S(=O)(=O)NCc1cccnc1,-7.3,i
Cc1coc(C)c1C(=O)CC1(O)C(=O)N(CCCC#N)c2ccccc21 (stereo not given),-5.3,i
CS(=O)(=O)N(CC(=O)Nc1ccccc1C(F)(F)F)c1ccc2c(c1)OCCO2,-3.2,i
O=C(CNC(=O)c1ccco1)Nc1cccc(C(F)(F)F)c1,0.7,i
COc1ccc(OC)c(NC(=O)Cc2ccc(OC)c(OC)c2)c1,-6.2,i
Cn1c(NCc2cc(Br)ccc2O)nc2ccccc21,u,i
SMILES,p53 PUMA act,ID4 binder
CC(Oc1ccc(Cl)cc1Cl)C(=O)Nc1cccc(-c2nnc(-c3ccccc3)o2)c1 (stereo not given),80.7*,i
COc1ccc(-c2cc(=O)c3ccc(OC)cc3o2)cc1,65.9*,x
CC(C)C[C@@H]1NC(=O)[C@@H]2C[C@H](C(=O)NCc3ccc(F)cc3)[C@H](c3cccc(OCCO)c3)N2C1=O,x,i
O=C(CCN1C(=O)c2ccccc2C1=O)Nc1ccccc1C(=O)N1CCCC1,14.2,i
CCn1c(SCC(=O)Nc2ccc(Br)cc2Cl)nnc1-c1ccccc1,0.2,i
C[C@H]1CN([C@@H](C)CO)C(=O)c2cc(C3=CCCCC3)cnc2O[C@H]1CN(C)S(=O)(=O)c1cn(C)cn1,-2.1,+
COc1ccc(-c2cnc3c(c2)C(=O)N([C@H](C)CO)C[C@@H](C)[C@@H](CN(C)C(=O)NC2CCCC2)O3)cc1,x,i
CC(=O)NCCCC[C@@H]1NC(=O)[C@H]2C[C@@H](C(=O)NCCCCCCN(C)C)[C@@H](c3cccc(OCCO)c3)N2C1=O,x,i
Clc1ccc2nc(SCc3csc(Nc4ccccc4)n3)oc2c1,7.9,i
COc1ccc(/C=C/c2cc(O)cc(O[C@@H]3O[C@H](CO)[C@@H](O)[C@H](O)[C@H]3O)c2)cc1,64.3*,i
CC1(C)CC(n2c(NCCO)nc3c(c2=O)C2(CCCCC2)Cc2ccccc2-3)CCO1 (stereo not given),3.9,i
CCC(Sc1nnc(-c2ccc([N+](=O)[O-])cc2)n1C)C(=O)Nc1ccc(Br)cc1 (stereo not given),0.8,i
O=C(CSc1nc2ccccc2s1)Nc1ccc2c(c1)OCCO2,18.8,i
CC(NS(=O)(=O)c1ccc(Cl)cc1)C(=O)Nc1ccc(Oc2ccccc2)cc1 (stereo not given),-10.5,i
COC(=O)c1cccc(NC(=O)COc2cc(C)cc(C)c2)c1,41.5,i
COc1c(O)cc2oc(-c3ccc(O)cc3)cc(=O)c2c1O,58.5*,x
Cc1cc(C)cc(N(CC(=O)O)S(C)(=O)=O)c1,-7.3,i
COc1cc2c(cc1NC(=O)COc1ccc([N+](=O)[O-])cc1)oc1ccccc12,-1.5,i
Cc1ccc(NC(=O)CSc2nnnn2-c2cccc(C(=O)O)c2)cc1C,0.1,+
CCOC(=O)c1ccc(COC(=O)c2cc3ccccc3cc2O)o1,-1.9,i
O=S(=O)(N[C@@H]1CCCN(Cc2cccc(OCCO)c2)C1)c1ccc(-c2ccccc2)cc1,x,i
Cc1ccc(NC(=O)CCn2cnc3ccccc3c2=O)cc1C,3.6,i
CCc1ccc(OCC(=O)Nc2ccccc2C(N)=O)c(Br)c1,70.8*,i
O=C1N[C@@H](Cc2ccccc2)C(=O)N2[C@@H]1C[C@@H](C(=O)NCc1ccc(F)cc1)[C@H]2c1ccc(O)cc1,x,+
COCC1CC(c2ccccc2)OC(c2ccc(NC(=O)CCCCCCC(=O)O)cc2)O1 (stereo not given),x,+
SMILES,p53 PUMA act,ID4 binder
O=S(=O)(N[C@@H]1CCCN(Cc2ccc(OCCO)cc2)C1)c1cccc2cccnc12,x,+
O=C(NCc1ccccn1)c1nn2c(C(F)(F)F)cc(-c3ccccc3)nc2c1Cl,2.4,i
COc1cc2oc(-c3ccc(O)cc3)cc(=O)c2c(O)c1OC,-16.8,i
C=CCNc1nc(N)c(C(=O)Nc2cc(C)on2)s1,69.9*,i
C[C@@H]1CN([C@H](C)CO)C(=O)c2cc(C3=CCCC3)cnc2O[C@H]1CN(C)C(=O)Cc1ccncc1,2.0,+
COc1ccc(-c2cc(=O)c3cc(OC)ccc3o2)cc1,x,i
CCCCC/C=C\C/C=C\C/C=C\CCCCCCC(=O)O,11.6,+
CCn1c(SCC(=O)Nc2ccc(Br)cc2C)nnc1-c1ccccc1F,0.2,i
CN(C)CCCN1C(=O)[C@@]2(Cc3ccccc31)c1ccccc1C(=O)N(Cc1ccccc1)[C@H]2c1ccc(CO)cc1,x,i
CCn1c(SCC(=O)Nc2ccc(C(=O)O)cc2)nnc1-c1ccc(C)cc1,-2.2,i
COC(=O)c1cc(OC)c(OC)cc1NC(=O)C(C)Oc1ccc(C(C)(C)C)cc1 (stereo not given),-37.9,i
O=C(Nc1sc2c(c1C(=O)NCc1cccnc1)CCCCC2)c1ccccc1,u,+
O=C(CC1NC2CCCCC2NC1=O)Nc1ccc(Cl)cc1 (stereo not given),9.2,i
